Test results taken from PubChem BioAssay (NCATS).
Results filed as inconclusive are left out. Entries that show only a call come without a potency. Activity calls are given as the source filed them. The call rests on the fitted dose curve; in most records, active means well fitted curve in the direction sought with a large enough effect; inconclusive means small, poorly fitted or top-dose-only effect, or another doubt; inactive means no such curve, though single readings can be large; an effect the other way counts as inactive or inconclusive.

Experiments:
[1] = molecular target: ATP-dependent 6-phosphofructokinase (Trypanosoma brucei brucei) (UniProt O15648); experiment: qHTS Assay to Find Inhibitors of T. brucei phosphofructokinase: hit validation (AID 492961);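 further: luminescence reports ADP formed as PFK phosphorylates fructose-6-phosphate with ATP; series mostly up to about 51 µM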
Chain of ATP-dependent 6-phosphofructokinase (Trypanosoma brucei brucei) (O15648 whole entry, looked up): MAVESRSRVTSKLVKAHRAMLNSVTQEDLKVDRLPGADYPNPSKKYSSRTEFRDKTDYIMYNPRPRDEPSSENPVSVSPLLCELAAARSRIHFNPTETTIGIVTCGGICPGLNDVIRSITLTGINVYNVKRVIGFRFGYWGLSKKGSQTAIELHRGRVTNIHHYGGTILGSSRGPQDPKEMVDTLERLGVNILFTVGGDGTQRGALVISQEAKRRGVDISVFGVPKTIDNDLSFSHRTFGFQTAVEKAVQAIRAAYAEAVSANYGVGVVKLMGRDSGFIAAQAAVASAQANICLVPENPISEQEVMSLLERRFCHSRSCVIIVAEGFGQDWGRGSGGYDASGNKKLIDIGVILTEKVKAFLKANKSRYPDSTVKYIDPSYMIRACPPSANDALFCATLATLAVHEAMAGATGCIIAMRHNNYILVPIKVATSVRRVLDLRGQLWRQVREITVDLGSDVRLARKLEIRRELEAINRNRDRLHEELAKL
How it was run: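 Measures ADP output of PFK (1.25 nM) at 0.1 mM ATP, 0.5 mM F6P, pH 8.0 TEA buffer with 5 mM MgCl2. No-enzyme wells define full inhibition; uninhibited enzyme wells define zero.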

[2] = molecular target: Ubiquitin carboxyl-terminal hydrolase 1 (Homo sapiens) (UniProt O94782); experiment: Inhibitors of USP1/UAF1: Pilot qHTS (AID 504865); further: nearly all actives have a fitted effect of over 35% in size; further: potency means the concentration at half of the fitted maximal effect
Chain of Ubiquitin carboxyl-terminal hydrolase 1 (Homo sapiens) (O94782 whole entry, looked up): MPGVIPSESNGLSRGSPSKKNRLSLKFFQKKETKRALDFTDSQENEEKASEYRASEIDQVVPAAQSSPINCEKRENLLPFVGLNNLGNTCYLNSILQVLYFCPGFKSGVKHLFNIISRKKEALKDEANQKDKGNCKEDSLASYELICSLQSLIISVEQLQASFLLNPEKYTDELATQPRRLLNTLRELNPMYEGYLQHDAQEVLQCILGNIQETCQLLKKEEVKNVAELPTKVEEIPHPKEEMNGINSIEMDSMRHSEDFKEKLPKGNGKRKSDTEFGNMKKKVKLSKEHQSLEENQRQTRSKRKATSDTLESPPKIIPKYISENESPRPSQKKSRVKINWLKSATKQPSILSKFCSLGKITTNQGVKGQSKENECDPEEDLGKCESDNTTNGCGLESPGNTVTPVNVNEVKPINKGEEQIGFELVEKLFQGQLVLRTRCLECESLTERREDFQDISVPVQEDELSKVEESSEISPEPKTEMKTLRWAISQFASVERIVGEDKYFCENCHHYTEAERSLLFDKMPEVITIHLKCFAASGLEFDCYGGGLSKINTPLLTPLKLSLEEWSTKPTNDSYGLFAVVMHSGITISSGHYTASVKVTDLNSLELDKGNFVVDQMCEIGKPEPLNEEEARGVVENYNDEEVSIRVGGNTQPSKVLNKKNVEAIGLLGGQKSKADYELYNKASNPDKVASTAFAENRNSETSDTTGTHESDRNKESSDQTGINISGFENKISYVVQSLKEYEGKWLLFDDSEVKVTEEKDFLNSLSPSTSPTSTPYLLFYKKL
How it was run: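 In 50mM HEPES pH 7.8 containing 0.5mM EDTA, 1mM TCEP, 0.1 mg/ml BSA and 0.01% Tween-20, 1nM USP1/UAF1 is exposed to compound for 15 min, then Ub-Rho (150nM final) is added and fluorescence is read over time.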

Row | SMILES | outcome [1] | Potency [2]
1 | Cc1cccn2c(=O)c(-c3nnn[nH]3)cnc12 | inactive | inactive
2 | CC(=O)Nc1c(I)cc(I)c(C(=O)O)c1I | inactive | inactive
3 | COc1cc2c(cc1OC)C(=O)C(CC1CCN(Cc3ccccc3)CC1)C2 (configuration not stated) | inactive | inactive
4 | CN1C(CCl)Nc2cc(Cl)c(S(N)(=O)=O)cc2S1(=O)=O (configuration not stated) | inactive | inactive
5 | C[C@@H]1C[C@H]2[C@@H]3CCC4=CC(=O)C=C[C@]4(C)[C@@]3(F)[C@@H](O)C[C@]2(C)[C@H]1C(=O)CO | inactive | inactive
6 | CC(C)(CO)[C@@H](O)C(=O)NCCCO | inactive | inactive
7 | COc1c2occc2c(OC)c2c(=O)cc(C)oc12 | inactive | 39.8 µM (active)
8 | CN1CCN(C(c2ccccc2)c2ccccc2)CC1 | inactive | inactive
9 | NCCc1ccn[nH]1 | inactive | inactive
10 | O=C(COc1ccc(Cl)cc1)N1CCN(Cc2ccc3c(c2)OCO3)CC1 | inactive | inactive
11 | O=C(O)CNC(=O)c1ccccc1 | inactive | inactive
12 | CCCOC(C(=O)OC1CCN(C)CC1)(c1ccccc1)c1ccccc1 | inactive | inactive
13 | CC(C)N=C(N)/N=C(\N)Nc1ccc(Cl)cc1 | inactive | inactive
14 | C[C@H]1[C@H](NC(=O)/C(=N/OC(C)(C)C(=O)O)c2csc(N)n2)C(=O)N1S(=O)(=O)O (stereo in doubt) | inactive | inactive
15 | CCOC(=O)c1cccc(N)c1 | inactive | inactive
16 | COc1cc(OC)cc(OC)c1 | inactive | inactive
17 | O=c1c(-c2ccccc2)c1-c1ccccc1 | inactive | inactive
18 | COc1cccc(CCc2ccccc2OCC(CN(C)C)OC(=O)CCC(=O)O)c1 (configuration not stated) | inactive | inactive
19 | OC(CCN1CCCCC1)(c1ccccc1)c1ccccc1 | inactive | inactive
20 | O=C1[C@H]2CCCC[C@H]2C(=O)N1CCCCN1CCN(c2nsc3ccccc23)CC1 | inactive | inactive
21 | COc1cc(C(=S)N2CCOCC2)cc(OC)c1OC | inactive | inactive
22 | CCCCCCCCCCCCCCCCOP(=O)([O-])OCC[N+](C)(C)C | inactive | inactive
23 | CCCCCCCCCCOCC(O)CN (configuration not stated) | inactive | inactive
24 | CCN1CCCC1=O | inactive | inactive
25 | NC(CO)(CO)CO | inactive | inactive
26 | COc1ccc(C2C(=O)c3ccccc3C2=O)cc1 | inactive | inactive
